Anthrax LF prot – inhibitors of Bacillus anthracis lethal factor protease; AID 588501; P15917; inhibition, % at 10 µM; 360,000 compounds, 0.12% hits; multiplex microsphere protease cleavage assay, LF
Target sequence (P15917 whole entry, looked up): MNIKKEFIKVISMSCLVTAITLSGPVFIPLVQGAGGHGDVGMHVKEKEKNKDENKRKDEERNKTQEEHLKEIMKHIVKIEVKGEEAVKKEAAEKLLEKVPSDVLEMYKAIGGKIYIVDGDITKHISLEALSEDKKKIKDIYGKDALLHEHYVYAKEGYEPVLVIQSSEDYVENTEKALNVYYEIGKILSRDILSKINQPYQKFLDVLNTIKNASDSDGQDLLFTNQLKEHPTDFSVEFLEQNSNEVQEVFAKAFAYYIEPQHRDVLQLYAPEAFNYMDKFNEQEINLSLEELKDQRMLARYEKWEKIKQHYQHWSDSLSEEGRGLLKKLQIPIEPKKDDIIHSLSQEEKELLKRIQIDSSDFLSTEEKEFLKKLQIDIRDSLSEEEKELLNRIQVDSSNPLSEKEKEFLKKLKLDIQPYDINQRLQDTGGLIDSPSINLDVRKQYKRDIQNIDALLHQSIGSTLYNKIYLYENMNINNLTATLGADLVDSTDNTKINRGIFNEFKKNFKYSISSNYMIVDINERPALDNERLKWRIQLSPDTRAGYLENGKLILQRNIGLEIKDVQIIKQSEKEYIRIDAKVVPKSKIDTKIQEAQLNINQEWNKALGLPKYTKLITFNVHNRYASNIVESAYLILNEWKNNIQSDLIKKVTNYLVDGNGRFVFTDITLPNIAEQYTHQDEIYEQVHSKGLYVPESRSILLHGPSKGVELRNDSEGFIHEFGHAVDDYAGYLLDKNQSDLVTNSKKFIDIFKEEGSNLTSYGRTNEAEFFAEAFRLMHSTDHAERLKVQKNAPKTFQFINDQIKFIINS
BoNT-A LC inh2 – blocks Botulinum neurotoxin A light chain protease; multiplex microsphere protease substrate cleavage, flow cytometry; inhibition, % at 10 µM; 360,000 compounds, 0.17% hits
BoNT-F LC inh – inhibitors of Botulinum neurotoxin F light chain protease; Multiplex microsphere protease cleavage assay, flow cytometry; inhibition, % at 10 µM; 360,000 compounds, 0.22% hits; AID 588497; in the data active = inhibition above about 35%, passing the limit was not always enough; inconclusive = no clear call, values can overlap the other calls
Bead autofluor – counter-screen for toxin protease inhibitors: compound fluorescence; 360,000 compounds, 3.1% hits; fluorescence intensity (concentration not given with the values); AID 624483; compound autofluorescence counterscreen, microsphere flow cytometry; hits give high values; in the data active = fluorescence intensity above about 16000; inconclusive = no clear call, values can overlap the other calls
Hits are given with their value; i = inactive; ? = inconclusive. The list is not random: actives were taken first. Their share in the collection is about 3.5%. Cut-off read from the data, not from the text of the source, unless noted: active = inhibition above about 30%; inconclusive = no clear call, values can overlap the other calls; inactive = below that.

SMILES	Anthrax LF prot	BoNT-A LC inh2	BoNT-F LC inh	Bead autofluor
CC(Sc1nnc(-c2ccco2)n1N)C(=O)NCc1ccc2c(c1)OCO2 (stereo not drawn)	i	i	i	i
O=C(O)c1ccc(NS(=O)(=O)Cc2ccc(Cl)c(Cl)c2)cc1	i	i	i	i
CCOc1ccc(S(=O)(=O)N2CCCC(C(=O)NC3CCCC3)C2)cc1 (stereo not drawn)	i	i	i	i
CC(C)CCP(=O)(O)c1ccccc1	i	i	i	22957
CC1CCC(NC(=O)c2nn(C)c(=O)c3ccccc23)CC1 (stereo not drawn)	i	i	i	i
Cc1ccc2nc(SCc3ccc([N+](=O)[O-])cc3)nc(C)c2c1	i	?	i	23313
COC(=O)COc1ccc(S(=O)(=O)Nc2ccc3c(c2)OCCO3)cc1Cl	i	i	i	20964
CCCNC(=O)c1c(C)cc(=O)oc1C	i	i	i	i
Clc1ccc(-c2nc3ccccn3c2CN2CCOCC2)cc1	i	i	i	i
CCC(=O)Oc1ccc(-c2cnc3ccccc3n2)cc1	i	i	i	i
CCOc1ccc(C(C)(N)C(=O)O)cc1 (stereo not drawn)	i	?	i	22131
CCOC(=O)c1cnc(-n2nc(C)cc2C)nc1N1CC(C)OC(C)C1 (stereo not drawn)	i	i	i	21874
CCc1sc(NS(C)(=O)=O)nc1-c1ccccc1	i	i	i	23262
COc1ccc(S(=O)(=O)N(CCc2ccccc2)CC(=O)NC(C)C)cc1	i	i	i	22967
Cc1noc(NS(=O)(=O)c2ccc(NC(=O)COc3ccccc3)cc2)c1C	i	i	i	22340
CCN(C(=O)COC(=O)c1cccc(S(=O)(=O)N2CCOCC2)c1)C1CCS(=O)(=O)C1 (stereo not drawn)	i	i	i	i
Cc1ccc(C)c(-n2nnnc2SCC(=O)NCCC2=CCCCC2)c1	i	i	i	16990
O=C(CSc1nnc(-c2ccncc2)o1)Nc1cc(Cl)ccc1C(=O)O	i	i	i	i
O=C(NCCCNCc1ccccc1)c1ccncc1	i	i	i	i
CCC1(C)Cc2c(C#N)c(N)n(-c3ccccc3)c(=S)c2CO1 (stereo not drawn)	i	i	i	i
CN(C(=O)COC(=O)c1ccccc1NCc1ccco1)c1c(N)n(Cc2ccccc2)c(=O)[nH]c1=O	i	i	i	i
CC(C)C(OC(=O)C1CCCO1)C(=O)NC1CCCC1 (stereo not drawn)	i	i	i	18597
C=CCN1C(=O)C(C)NC1=S (stereo not drawn)	i	i	?	i
CC1CCN(C(=O)C2COc3ccccc3O2)CC1 (stereo not drawn)	i	i	i	i
CCN(CC)CCSc1nc(O)c(-c2ccccc2)c(=O)[nH]1	i	i	i	17285
SMILES	Anthrax LF prot	BoNT-A LC inh2	BoNT-F LC inh	Bead autofluor
CCCn1c2ccccc2c2nnc(SCC(=O)OC)nc21	i	i	i	20508
Oc1ccc(C=NCC2COc3ccccc3O2)cc1 (stereo not drawn)	i	i	i	20126
O=C1Nc2cc(C(=O)N3CCN(c4ccccn4)CC3)ccc2S/C1=C\c1ccccc1	i	i	i	i
C(=N\N1CCN(Cc2cccc3ccccc23)CC1)/c1cccnc1	i	i	i	20176
O=C(O)CCCCCNC(=O)c1ccncc1	i	?	i	19428
COc1ccc(CN(C(=O)CN2C(=O)C(C)Oc3ccccc32)C2CCCC2)c(OC)c1 (stereo not drawn)	i	i	i	i
CCCOc1ccc(/C=c2\sc3ncnn3c2=O)cc1	i	i	i	i
CCN(CC)C(=O)c1ccc(NC(=O)c2cccc(F)c2)cc1	i	i	i	20909
CCN(CC)C(=O)c1nc[nH]c1C(=O)N1CCc2ccccc2C1	i	i	i	i
CCOC(=O)C1=C(C)NC2=C(C(=O)CCC2)C1c1cccnc1 (stereo not drawn)	i	i	i	23612
CC1CCCCC1NC(=O)c1cn(C)c2ccc(S(=O)(=O)N3CCCC3)cc2c1=O (stereo not drawn)	i	?	i	20217
CC(=O)Nc1nonc1NC(=O)CSc1ncn[nH]1	i	i	i	21267
CC(=O)N1CCN(Cc2cc(=O)oc3ccccc23)CC1	i	i	i	i
CCN(c1ccc(OC)cc1)S(=O)(=O)c1nnc(NC(=O)c2ccc(C)cc2)s1	i	i	i	i
CC(C)C(OC(=O)c1ccco1)C(=O)NC1CCCC1 (stereo not drawn)	i	i	i	i
O=C(/C=C/c1cccc(C(F)(F)F)c1)OCC(=O)N1CCN(c2ccccc2)CC1	i	i	i	i
O=C(CN1CCN(S(=O)(=O)c2ccc(Cl)c(Cl)c2)CC1)N1CCCC1	i	i	i	i
CC1(C)CC(=O)C(C=NCCN2CCN(C(=O)Cc3ccccc3)CC2)=C(O)C1	i	i	i	i
Cc1ccc(N2CC(C(=O)Nc3ccccc3C(=O)NC3CCCCC3)CC2=O)cc1C (stereo not drawn)	i	?	i	22887
CN1CCN(C(=O)C[C@@H]2C[C@H]3c4cc(NC(=O)c5cccnc5)ccc4O[C@H]3[C@H](CO)O2)CC1	i	i	i	i
COc1ccc(CNC(=O)Cn2cnc3c(=O)n(C)c(=O)n(C)c32)cc1	i	i	i	21079
Cc1cc(C)nc(SCc2nnc(SCC(=O)Nc3nc(-c4ccccc4)cs3)n2C)n1	i	i	i	i
S=C(Nc1ccc(Cl)c(Cl)c1)NC1CCCCC1	i	i	i	21140
O=C(NC1CCCC1)C(c1ccccn1)N(C(=O)c1csnn1)C1CCCCC1 (stereo not drawn)	i	i	i	i
Cc1ccc(N(C(C)C(=O)Nc2cccc(N(C)S(C)(=O)=O)c2)S(C)(=O)=O)cc1 (stereo not drawn)	i	i	i	i
SMILES	Anthrax LF prot	BoNT-A LC inh2	BoNT-F LC inh	Bead autofluor
COc1ccc(OC)c(CNc2nc3ccccc3n2CCN2CCCCC2)c1	i	i	i	16368
O=C(CN1CCc2ccccc2C1)Nc1ccccc1N1CCCCCC1	i	i	i	23403
CCOC(=O)/C(C#N)=C/C=C1/C=CC=CN1C	?	i	38	i
CCN(CC)C(=O)CSc1nnc(CCN)o1	i	i	i	23987
O=C(Nc1ccc2c(c1)nc1n2CCOC1)c1ccccc1	i	i	i	i
O=C(NC1CCCCC1)c1ccc(S(=O)(=O)NCc2ccco2)cc1	i	i	i	21532
COc1ccc(NS(=O)(=O)c2cccc(C(=O)OCC(=O)NC3CC3)c2)cc1	i	i	i	i
COc1ccc(Cc2nc(-c3ccccc3)no2)cc1	i	i	i	21271
COC(=O)c1sccc1NC(=O)c1ccc(C)s1	i	i	i	i
CCCCn1c(O)c(C(CC)=NCc2cc(OC)cc(OC)c2)c(=O)[nH]c1=O	i	i	i	22230
COc1cccc(NC(=O)CN(C)C(C)C(=O)N2CCCC2)c1 (stereo not drawn)	i	i	i	i
COc1ccc(OCC(=O)N/N=C/c2cccn2-c2cccc(C(=O)O)c2)cc1	i	i	i	i
CCOC(=O)C1C(=O)CC(C)(O)C(C(=O)OCC)C1c1ccccc1OC (stereo not drawn)	i	i	i	21006
CC(C)(C)c1cc(C2COC(=O)COCCOCC(=O)OCCOCCO2)cc(C(C)(C)C)c1O (stereo not drawn)	i	i	i	i
CC(C)OP(=O)(OC(C)C)C(NC(=O)c1ccc(Br)cc1)c1ccccc1 (stereo not drawn)	i	i	i	21425
CC(C)c1ccc(CN(C(=O)c2cc3ccccc3oc2=O)C2CCS(=O)(=O)C2)cc1 (stereo not drawn)	i	?	i	21498

Source: PubChem BioAssay
